Compounds without any hit were thinned out: in the full panel of roughly 79,000, 15% have a hit. Cut-off read from the data, not from the text of the source: active = growth inhibition above about 70%; inactive = the rest.
Legend:
[1] = NCI Yeast Anticancer Drug Screen. Data for the rad50 strain (AID 155);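 note: 0% = growth of vehicle-only cultures of the same strain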; details: S. cerevisiae rad50 strain growth inhibition; at 50.0 µM; hits give high values
Summary of the method: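 Cells are treated with compound, grown, and their growth is then scored against vehicle-only cultures of the same repair-deficient yeast strain.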

[2] = NCI Yeast Anticancer Drug Screen. Data for the mec2-1 strain (AID 157); details: S. cerevisiae mec2-1 strain, at 50.0 µM, hits give high values
Summary of the method: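 Vehicle-treated cultures served as reference for growth inhibition of compound-exposed mec2-1 yeast.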

[3] = NCI Yeast Anticancer Drug Screen. Data for the sgs1 mgt1 strain (AID 161);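 note: 0% = growth of cultures given vehicle only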; details: S. cerevisiae sgs1 mgt1 strain, at 50.0 µM, hits give high values
Summary of the method: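 Mutant yeast exposed to compound; growth scored against vehicle-only wells.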

[4] = NCI Yeast Anticancer Drug Screen. Data for the cln2 rad14 strain (AID 165);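 note: 0% = growth equal to vehicle treated cultures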; details: S. cerevisiae cln2 rad14 strain, at 50.0 µM, hits give high values
Summary of the method: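 Each compound was tested on cln2 rad14 yeast. Inhibition of growth was calculated against vehicle-exposed controls.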

[5] = NCI Yeast Anticancer Drug Screen. Data for the bub3 strain (AID 167); details: S. cerevisiae bub3 mutant strain, at 50.0 µM, hits give high values
Summary of the method: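 Part of a panel of yeast mutants defective in DNA damage repair or cell cycle regulation. Each strain is grown with compound, and inhibition is calculated relative to solvent-treated cultures.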

[6] = NCI Yeast Anticancer Drug Screen. Data for the mlh1 rad18 strain (AID 175); details: S. cerevisiae mlh1 rad18 strain growth inhibition; at 50.0 µM; hits give high values
Summary of the method: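 Vehicle-treated cultures served as the reference for growth inhibition in a yeast strain carrying DNA damage repair alterations exposed to each compound.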

Measured: growth inhibition

Cc1ccc2c(ccc3ccccc32)n1
inactive: [1] 59.8% | [2] 16.8% | [3] 60% | [4] -4.4% | [5] 50.5% | [6] 45.4%

c1ccc2c(c1)C1CCCCCC21N1CCOCC1 (configuration not stated)
inactive: [1] 18% | [2] 1.05% | [3] -14.4% | [4] -5.45% | [5] -30.4% | [6] 7.6%

C1CSC(Sc2nc(SC3=NCCS3)nc(SC3=NCCS3)n2)=N1
inactive: [1] -22% | [2] -10.7% | [3] -10% | [4] -30.3% | [5] -31.2% | [6] -26.4%

COc1ccc(Cl)cc1NC(=O)O/N=C(\Cl)C(C)C
inactive: [1] -3.65% | [2] 7.55% | [3] 10.9% | [4] 16.2% | [5] 24.9% | [6] -74.3%

O=C1CSc2ccnc(=O)n21
inactive: [1] -0.1% | [2] -10% | [3] 16.7% | [4] 11.1% | [5] -9.8% | [6] -8.1%

CC(=O)Nc1ccc(NC(=O)c2ccccc2Cl)cc1
inactive: [1] -0.45% | [2] -9.15% | [3] 4.7% | [4] -6.6% | [5] 10.9% | [6] -33.1%

O=C(CC(c1ccccc1)C(Br)(c1ccccc1)[N+](=O)[O-])c1ccccc1 (configuration not stated)
inactive: [1] 11.8% | [2] -0.45% | [3] -2.75% | [4] 22.2% | [5] -3.4% | [6] -5.8%

O=C(O)C(=Cc1cccc2ccc3ccccc3c12)C(=O)O
inactive: [1] -8.7% | [2] -17.2% | [3] -4.8% | [4] -4.45% | [5] -1.8% | [6] -6.2%

CCC(CC)C(=O)OCCc1ccccc1
inactive: [1] 5% | [2] 3.05% | [3] -2.35% | [4] -6.3% | [5] 9.9% | [6] 0.75%

CCN(CC)C(=S)SCCO
inactive: [1] -4.3% | [2] -11.2% | [3] 6.15% | [4] -9.7% | [5] -3.5% | [6] -1.65%

CCN(CC)CC(O)c1cccc2cccnc12 (configuration not stated)
inactive: [1] 67.7% | [2] -11.4% | [3] 17.4% | [4] 8.8% | [5] 5.2% | [6] 30.2%

Cc1cc(-c2ccccc2)nc(Nc2cc3ccccc3[nH]2)n1
inactive: [1] -8.6% | [2] 13.2% | [3] -17.6% | [4] 0.05% | [5] -4.25% | [6] 0.4%

C/C1=C/C2=CC(C)C[C@@H]2C(=O)[C@]2(C)C(=O)CC(C)(C)[C@H]2CC1=O (some centres not stated)
inactive: [1] 5.5% | [2] -8.6% | [3] 22.4% | [4] 5% | [5] -13.6% | [6] -87.3%

CS/C(=C\c1ccc2ccccc2[n+]1C)N1CCN(CCCO)CC1
inactive: [1] 23.4% | [2] 10% | [3] 9.95% | [4] -20.6% | [5] -7.4% | [6] 38.1%

COc1ccc(/C=C2\N=C(c3ccc([N+](=O)[O-])cc3)OC2=O)cc1
inactive: [1] -2.7% | [2] -6% | [3] -8.35% | [4] -9.5% | [5] 0.55% | [6] 18.4%

CSc1cnc2ccccc2c1Sc1c[nH]c2ccccc2c1=O
inactive: [1] -15% | [2] 3.65% | [3] 1.15% | [4] 11.8% | [5] -8.05% | [6] -12.4%

CCCCOCCOCC(C)O (configuration not stated)
inactive: [1] 14.9% | [2] 10.2% | [3] 37.2% | [4] -24.4% | [5] -8.4% | [6] 2.05%

NS(=O)(=O)c1ccc(NC(=O)Nc2cccc(Cl)c2)cc1
inactive: [1] 1.35% | [2] 12.6% | [3] 15.5% | [4] -4.9% | [5] 46.4% | [6] -11.3%

OCCS
inactive: [1] -7.35% | [2] 5.25% | [3] -8.4% | [4] -21.8% | [5] -3.45% | [6] -4.25%

Nc1ccccc1SC1CC(=O)N(c2ccc(I)cc2)C1=O (configuration not stated)
inactive: [1] -6.8% | [2] -15.7% | [3] -7.5% | [4] 13.8% | [5] 9.55% | [6] 2.35%

CC(C)(C)C1=CC(=O)C(C(C)(C)C)=CC1=O
inactive: [1] -2.35% | [2] 3.2% | [3] -17.2% | [4] -55% | [5] -7% | [6] 17.7%

Clc1cc(Br)c2c(Cl)ccnc2c1Br
inactive: [1] 35.6% | [2] -1.3% | [3] 7.5% | [4] -8.65% | [5] 0.85% | [6] 20%

O=S(=O)(Oc1ccc(Cl)cc1)c1ccc(Br)cc1
inactive: [1] 10.7% | [2] 32.7% | [3] 47.1% | [4] 8.8% | [5] 39.4% | [6] 25.3%

O=C(OC1COC(n2c(=O)oc3ccc(Cl)cc32)C(OC(=O)c2ccccc2)C1OC(=O)c1ccccc1)c1ccccc1 (configuration not stated)
inactive: [1] 8% | [2] 2.5% | [3] 6.8% | [4] -13.2% | [5] -1.1% | [6] 10.7%

COc1ccc(CCNC(=O)CC2CCN(Cc3ccccc3)CC2)cc1OC
inactive: [1] 3.65% | [2] 1.15% | [3] 5.2% | [4] -3.75% | [5] -3.45% | [6] -1.5%

c1ccc(COC[C@H]2O[C@@H](c3ccccc3)C[C@@H](OCc3ccccc3)C2OCc2ccccc2)cc1 (some centres not stated)
inactive: [1] -20.3% | [2] -11.6% | [3] -1.95% | [4] -0.45% | [5] -11.6% | [6] 5.4%

Cc1ccc(S(=O)(=O)n2ccnc2)cc1
inactive: [1] -46% | [2] -21.9% | [3] -1.25% | [4] 15.9% | [5] 11.7% | [6] -25.9%

CCCC(=O)Oc1ccc2ccccc2c1
inactive: [1] 7.65% | [2] 23.5% | [3] 1.8% | [4] 14.7% | [5] -1.5% | [6] -33.5%

O=C(O)C1=CN=C(C(=O)O)NN1
inactive: [1] -24.4% | [2] -23.2% | [3] -28.8% | [4] 19.5% | [5] -4.15% | [6] -34.5%

CCC(=O)OC1CCCCC1C1CCCCC1 (configuration not stated)
inactive: [1] 1.55% | [2] -2.35% | [3] 8% | [4] -37.6% | [5] -3.45% | [6] -3.9%

CCCCCCCCCCCCCCCCOc1ccc(-c2cc(=O)n(C)n2C)cc1
inactive: [1] 6% | [2] -18.6% | [3] -19.1% | [4] -8.45% | [5] -2.9% | [6] -4.05%

COC1OC(CO)C(O)C(NC(=O)[C@H](Cc2ccc(O)cc2)NC(=O)OCc2ccccc2)C1O (some centres not stated)
inactive: [1] 8.6% | [2] -3.75% | [3] 3.2% | [4] -6.05% | [5] -0.5% | [6] 7.1%

O=C(NC12CC3CC(NC(=O)c4ccccc4)(CC(C1)c1ccccc13)C2)c1ccccc1
inactive: [1] 42.9% | [2] 40.2% | [3] 57.4% | [4] 27.4% | [5] 52.5% | [6] 38.4%

C/C(CC(=O)NC1=CC=C(NC(=O)C/C(C)=N\Nc2ccccc2)CC1)=N/Nc1ccccc1
inactive: [1] 8.65% | [2] 12% | [3] -18.8% | [4] -9.35% | [5] -0.1% | [6] 13.7%

COc1ccc2c3c(n(Cc4ccccc4)c(=O)c2c1)-c1cc(OC)c(OC)cc1C3C (configuration not stated)
inactive: [1] 36.1% | [2] -21.7% | [3] -1.25% | [4] -26.6% | [5] -20.4% | [6] 23.1%

Nc1nc2c([nH]c(=O)n2C2OC(CO)C(O)C2O)c(=O)n1N (configuration not stated)
inactive: [1] 16.1% | [2] 6.2% | [3] 18.8% | [4] -13% | [5] 9.95% | [6] 5.2%

O=[S@@]1Nc2cc(Cl)c(Cl)cc2S1
inactive: [1] 9.6% | [2] -2% | [3] -6.6% | [4] 3.45% | [5] -0.05% | [6] 14.1%

CC(C)(C)c1cc(CN2CCOCC2)cc(C(C)(C)C)c1O
inactive: [1] 8% | [2] 5% | [3] 0.7% | [4] 0.15% | [5] -3.15% | [6] 14.3%

CCOC(=O)c1cn(Cc2ccccc2)c(=O)n1Cc1ccccc1
inactive: [1] 36% | [2] 23.3% | [3] 23.5% | [4] -2.4% | [5] 42.5% | [6] 56.1%

C(=N\NC1=NCCCCN1)/c1ccc2ccccc2c1
inactive: [1] 14.1% | [2] -1.75% | [3] -32% | [4] -34.6% | [5] -2.35% | [6] 7.6%

CC1(C)OC(=O)C(=Cc2ccc(C#N)cc2)C(=O)O1
inactive: [1] 19% | [2] 9.6% | [3] 15.4% | [4] 11.8% | [5] 28.6% | [6] 22.8%

c1ccc(B2O[C@H]3CCCC[C@@H]3O2)cc1
inactive: [1] 2.15% | [2] 13.9% | [3] -1.3% | [4] 12.8% | [5] 1.25% | [6] 21.4%

Reference: PubChem BioAssay (NCI)
